Results filed as inconclusive are left out. Activity calls are given as the source filed them. Calls come from the whole dose curve; as a rule, active = well fitted cell-killing curve with a large enough effect; inconclusive = small, poorly fitted or top-dose-only effect, or effect the other way; inactive = no such curve, though single readings can be large or run the other way.
Potency is the fitted concentration of half-maximal effect.

This experiment in a line: Quantitative High-Throughput drug screen in 47 multiple myeloma cell lines against the NCATS MIPE library collection: U266_ATCC cell viability assay (AID 1919864). Note: nearly all actives have a fitted effect of over 35% in size. Particulars: U266 myeloma viability, CellTiter-Glo ATP luminescence, 48 h; series mostly up to 45.8 µM; viability (% of DMSO control): at the top concentration. The text has this: PI: Beverly A. Mock Ph.D.
Laboratory of Cancer Biology and Genetics,
Center for Cancer Research, National Cancer Institute,
National Institute of Health, Bethesda, Maryland
Drug resistance and disease progression are common in multiple myeloma (MM) patients, underscoring the need for new therapeutic combinations. […] We hypothesized that effective combinations would reduce MYC expression and enhance p16 activity. […] These preclinical data identify potentially useful drug combinations for evaluation in drug-resistant MM and reveal potential mechanisms of combined drug sensitivity.
Described herein is the primary MIPE qHTS used to cherrypick compounds. Validated compounds were then further tested for potential synergistic activiy.
[1] Peat TJ, Gaikwad SM, Dubois W, Gyabaah-Kessie N, Zhang S, Gorjifard S, Phyo Z, Andres M, Hughitt VK, Simpson RM, Miller MA, Girvin AT, Taylor A, Williams D, D'Antonio N, Zhang Y, Rajagopalan A, Flietner E, Wilson K, Zhang X, Shinn P, Klumpp-Thomas C, McKnight C, Itkin Z, Chen L, Kazandijian D, Zhang J, Michalowski AM, Simmons JK, Keats J, Thomas CJ, Mock BA. Drug combinations identified by high-throughput screening promote cell cycle transition and upregulate Smad pathways in myeloma. Cancer Lett. 2023 Aug 1;568:216284. doi: 10.1016/j.canlet.2023.216284. Epub 2023 Jun 24. PMID: 37356470; PMCID: PMC10408729.
SEQUENCE No. (e.g., 1, 2, 3, etc.); […] (e.g., Cells, Incubation, Reagent, etc.); VALUE and DESCRIPTION.
1; Cells; 5 uL; white, solid bottom 1536-well Greiner assay plate.
2; Compounds; 23 nL; Kalypsis pin tool (Wako USA) equipped with a 1536-well pin head to transfer to the assay plates.
3; Incubation; 48 hours; 37C incubation.
4; Reagent;5uL; CellTiter Glo (Promega).
5; Detector; 425V; Luminescence; Viewlux PerkinElmer.
NOTES (numbers refer to Sequence numbers above)
1. The cell-based screening methods employed in this study were like those previously published. Briefly, the corresponding myeloma cell lines were screened in 1,536-well plates with 500 cells, 5-uL per well for inhibition of cell viability (assessed by measuring ATP levels with CellTiterGlo).
2. NCATS MIPE 4.0 library of approved and investigational drugs were added using the Kalypsis pin tool. Wells treated with DMSO only for 100% viability and media only for 0% viability were used as controls.
3. The assay plates were covered and incubated for 48 hours in a 37C, 5% CO2 incubator with controlled humidity.
4. After 48 hours, CellTilter-GloTM luminescent substrate mix (Promega) reagent was added to the assay plate and plates we incubated for 5 min at room temperature.
5. Signal was measured as median relative luminescence units on a ViewLux (PerkinElmer) multiplate reader.
[1] Heske CM, Davis MI, Baumgart JT, Wilson K, Gormally MV, Chen L, Zhang X, Ceribelli M, Duveau DY, Guha R, Ferrer M, Arnaldez FI, Ji J, Tran HL, Zhang Y, Mendoza A, Helman LJ, Thomas CJ. Matrix Screen Identifies Synergistic Combination of PARP Inhibitors and Nicotinamide Phosphoribosyltransferase (NAMPT) Inhibitors in Ewing Sarcoma. Clin Cancer Res. 2017 Dec 1;23(23):7301-7311. doi: 10.1158/1078-0432.CCR-17-1121. Epub 2017 Sep 12. PMID: 28899971; PMCID: PMC6636827.
For orientation: ATP-based viability assays read luminescence as a measure of living cells.
For `Cc1nnc(C(=O)NC(C)(C)c2nc(C(=O)NCc3ccc(F)cc3)c(O)c(=O)n2C)o1`, the “viability (% of DMSO control)” value was 111% (inactive). For `Nc1nc(N)nc(-c2cc(Cl)ccc2Cl)n1`, the “viability (% of DMSO control)” value was 125% (inactive). With `C[C@@H](NCCCc1cccc(C(F)(F)F)c1)c1cccc2ccccc12`, the “viability (% of DMSO control)” value was 121% (inactive).

In the case of `CCN(CC)CCn1c(=O)c(Cc2ccc(OC)cc2)nc2ccccc21`, the “viability (% of DMSO control)” value was 140% (inactive). As to `COc1cc2nc(N3CCCN(C)CC3)nc(NC3CCN(Cc4ccccc4)CC3)c2cc1OC`, the Potency was 2.35 µM (active).

Consider `COc1c(N2CCNC(C)C2)c(F)cc2c(=O)c(C(=O)O)cn(C3CC3)c12` (stereo not given), for which the “viability (% of DMSO control)” value is 126% (inactive). As for `COc1ccc(-c2ccc3cc(C(=O)O)ccc3c2)cc1C12CC3CC(CC(C3)C1)C2`, the Potency is 5.26 µM (active). The same measure, in the same setting: with `Cc1ccnc2c1NC(=O)c1cccnc1N2C1CC1` the figure was 16.6 µM (active). Regarding `C[C@@H]1C[C@H]2[C@@H]3CCC4=CC(=O)C=C[C@]4(C)[C@@]3(Cl)[C@@H](O)C[C@]2(C)[C@@]1(OC(=O)c1ccco1)C(=O)CCl`, the Potency is 9.35 µM (active).

For the compound `Nc1[nH]c(=O)ncc1F`, the Potency is 2.64 µM (active).

Consider `CCOC(=O)c1ccc(OC(=O)CCCCCN=C(N)N)cc1`, for which the “viability (% of DMSO control)” value is 147% (inactive). In the case of `O=c1cc(O)c(Cl)c[nH]1`, the Potency was 5.9 µM (active). For the compound `O=C(NCC1CN(c2ccc(N3CCOCC3=O)cc2)C(=O)O1)c1ccc(Cl)s1` (stereo not given), the “viability (% of DMSO control)” value is 125% (inactive). Same read-out and setting: with `CCCCS(=N)(=O)CCC(N)C(=O)O` (stereo not given) the figure was 107% (inactive). With `CCCc1nc(C)c2c(=O)[nH]c(-c3cc(S(=O)(=O)N4CCN(CC)CC4)ccc3OCC)nn12`, the Potency was 5.9 µM (active).

For the compound `CCN[C@H]1C[C@H](C)S(=O)(=O)c2sc(S(N)(=O)=O)cc21`, the “viability (% of DMSO control)” value is 129% (inactive).

Consider `OC(Cn1cncn1)(Cn1cncn1)c1ccc(F)cc1F`, for which the “viability (% of DMSO control)” value is 137% (inactive). `CO[C@@]12[C@H](COC(N)=O)C3=C(C(=O)C(C)=C(N)C3=O)N1C[C@@H]1N[C@@H]12`: the Potency is 20.9 µM (active).

Take `CN1CCCC(n2nc(Cc3ccc(Cl)cc3)c3ccccc3c2=O)CC1` (stereo not given): the Potency was 2.64 µM (active). For the compound `CNNCc1ccc(C(=O)NC(C)C)cc1`, the “viability (% of DMSO control)” value is 136% (inactive). On the same count and under the same terms, the figure for `CC[C@H](NC(C)C)[C@H](O)c1ccc(O)c2[nH]c(=O)ccc12` is 103% (inactive); for `COc1cnc(NS(=O)(=O)c2ccc(N)cc2)nc1` it is 133% (inactive). Consider `Cc1cccc(Nc2ccncc2S(=O)(=O)NC(=O)NC(C)C)c1`, for which the “viability (% of DMSO control)” value was 130% (inactive). On the same count and under the same terms, the figure for `CCn1cc(C(=O)O)c(=O)c2cc(F)c(N3CCN(C)CC3)cc21` is 158% (inactive). Regarding `COc1ccc(C(=O)CC(=O)c2ccc(C(C)(C)C)cc2)cc1`, the Potency is 5.26 µM (active). The same measure, in the same setting: the figure for `C1CCC(C(CC2CCCCN2)C2CCCCC2)CC1` (stereo not given) is 11.8 µM (active); for `O[C@@H](CNC[C@H](O)[C@H]1CCc2cc(F)ccc2O1)[C@@H]1CCc2cc(F)ccc2O1` it is 26.4 µM (active). Regarding `CCCCc1oc2ccc(NS(C)(=O)=O)cc2c1C(=O)c1ccc(OCCCN(CCCC)CCCC)cc1`, the Potency was 14.8 µM (active). Consider `COc1cc([C@@H]2c3cc4c(cc3[C@H](O)[C@H]3COC(=O)[C@H]23)OCO4)cc(OC)c1OC`, for which the “viability (% of DMSO control)” value was 59.3% (inactive).

`Cc1cccc(N(C)C(=S)Oc2ccc3ccccc3c2)c1`: the Potency was 20.9 µM (active). Consider `COc1ncnc(NS(=O)(=O)c2ccc(N)cc2)c1OC`, for which the “viability (% of DMSO control)” value is 150% (inactive). For the compound `O=c1oc2c(O)c(O)cc3c(=O)oc4c(O)c(O)cc1c4c23`, the “viability (% of DMSO control)” value was 138% (inactive).

Turning to `COc1nc(N)nc2c1ncn2[C@@H]1O[C@H](CO)[C@@H](O)[C@@H]1O`, the Potency was 16.6 µM (active).

`COC(=O)Nc1nc2ccc(C(=O)c3ccccc3)cc2[nH]1`: the Potency is 14.8 µM (active). The same measure, in the same setting: with `COc1cc2c(Nc3ccc(Br)cc3F)ncnc2cc1OCC1CCN(C)CC1` the figure was 20.9 µM (active).

Regarding `CN(C)CCc1c[nH]c2ccc(CS(=O)(=O)N3CCCC3)cc12`, the “viability (% of DMSO control)” value was 130% (inactive). The same measure, in the same setting: the figure for `COc1ccccc1OCC(O)COC(N)=O` (stereo not given) is 136% (inactive); for `C[C@]12C=CC(=O)C=C1CC[C@@H]1[C@@H]2C(=O)C[C@@]2(C)[C@H]1CC[C@]2(O)C(=O)CO` it is 134% [at 23.2 µM] (inactive); for `CN1CCN(c2c(F)cc3c(=O)c(C(=O)O)cn4c3c2OCN4C)CC1` it is 117% (inactive). Same read-out and setting: the figure for `NC(=O)c1ccc2[nH]ccc2c1` is 132% (inactive).

The values are drawn from PubChem BioAssay (NCATS).
